Bioassay records: PubChem, ICCB-Longwood Screening Facility, Harvard Medical School
MenB inh: Mtb MenB enzyme inhibition. P9WNP5. AID 540299. 100,000 compounds, 0.43% hits. inhibition, % (concentration not given with the values). MenB enzyme assay, absorbance read-out; in the data active means inhibition above about 21%, passing the limit was not always enough
Target sequence (P9WNP5 whole entry, looked up): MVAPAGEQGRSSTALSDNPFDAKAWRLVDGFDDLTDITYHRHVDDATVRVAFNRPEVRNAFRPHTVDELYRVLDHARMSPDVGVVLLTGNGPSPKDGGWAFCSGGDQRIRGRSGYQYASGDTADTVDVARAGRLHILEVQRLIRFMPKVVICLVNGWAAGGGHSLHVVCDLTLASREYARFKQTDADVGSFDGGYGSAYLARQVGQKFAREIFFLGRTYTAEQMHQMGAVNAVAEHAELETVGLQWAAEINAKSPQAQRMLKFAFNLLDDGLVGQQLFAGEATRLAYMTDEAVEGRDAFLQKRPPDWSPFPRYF
AID504770: growth inhibitors of E. coli YBA685 in a screen for V. cholerae RctB (chromosome II replication) inhibitors. E. coli YBA685 rctB-dependent plasmid, OD600 growth, 3 h; stronger effect = lower value. z-score (concentration not given with the values). 130,000 compounds, 0.27% hits; in the data active means z-score below about -2, passing the limit was not always enough
MbtI inh: inhibitors of Mycobacterium tuberculosis siderophore enzyme MbtI; P9WFX0; purified MbtI enzyme, fluorescence intensity read-out; inhibition, % (test concentration not listed); 100,000 compounds, 0.89% hits; AID 493033; in the data active means inhibition mostly above about 56%, no sharp cut-off; inactive means mostly below about 77%
Polio RdRp inh: poliovirus RNA polymerase inhibition. 150,000 compounds, 0.66% hits. AID 588519. P03300. poliovirus polymerase elongation, fluorescence polarization; stronger effect = lower value. % elongation, % (compound at 16.7 µg/mL); in the data active means % elongation below about 90%
A number is an active result. The list is not random: actives were taken first. Their share in the collection is about 1.4%.

For CCc1ccc(CN2CCN(CC)CC2)cc1 the results were MenB inh 35, AID504770 inactive, MbtI inh inactive and Polio RdRp inh inactive.
For CC(C)n1nnnc1SCC(=O)c1ccc(F)cc1 the results were MenB inh 27.8, AID504770 inactive, MbtI inh inactive and Polio RdRp inh inactive.
For COc1ccc(OCC(=O)Sc2ccc(Cl)cc2)cc1 the results were MenB inh inactive, AID504770 inactive and Polio RdRp inh 81.0.
For C#Cc1ccc(NC(=O)CCc2cc(OC)no2)cc1 the results were MenB inh inactive, AID504770 inactive, MbtI inh inactive and Polio RdRp inh inactive.
`Cc1cc(OC(=O)c2cc(-c3ccc4c(c3)OCCO4)on2)ccc1Cl` gave Polio RdRp inh -17.
`Cc1cc2c(c(=O)o1)C(c1ccc(C(F)(F)F)cc1)C(C(=O)OC(C)C)=C(N)O2` (centres undefined) gave MenB inh inactive, AID504770 inactive and Polio RdRp inh inactive.
`COc1ccc(OC)c(CNC(=O)c2c(C)oc3ncn(C)c(=O)c23)c1` gave Polio RdRp inh inactive.
For CCOC(=O)C1=C(C)N(C)C(=S)N(C)C1c1ccccc1C(F)(F)F (centres undefined) the results were MenB inh inactive, AID504770 inactive, MbtI inh inactive and Polio RdRp inh inactive.
Screening CCN(CC)C(=O)CSc1nnc(-c2ccco2)n1CC1CCCO1 (centres undefined) returned MenB inh inactive, AID504770 inactive, MbtI inh inactive and Polio RdRp inh inactive.
For O=C1C2CCCC2=NN1c1ccccc1 (centres undefined) the results were MenB inh inactive, AID504770 inactive, MbtI inh 59 and Polio RdRp inh inactive.
For COc1ccc2c(c1)CCc1c(C(=O)N3C(C)CCCC3C)noc1-2 (centres undefined) the results were MenB inh inactive, AID504770 -3.05, MbtI inh inactive and Polio RdRp inh inactive.
`CCc1ccc(-n2c(=S)sc3c(=O)n(-c4ccccc4)c(SCC#N)nc32)cc1` gave MenB inh inactive, AID504770 inactive, MbtI inh inactive and Polio RdRp inh inactive.
For CS(=O)(=O)Nc1ccc(C(=O)Nc2ccccc2)cc1 the results were MenB inh inactive, AID504770 inactive, MbtI inh inactive and Polio RdRp inh inactive.
For S=C(c1ccc(Br)cc1)N1CCCC1 the results were MenB inh inactive, AID504770 inactive and Polio RdRp inh inactive.
Screening O=C(Nc1nnc(C(F)(F)F)s1)c1ccccc1 returned MenB inh inactive, AID504770 inactive, MbtI inh 91.5 and Polio RdRp inh inactive.
`N#Cc1cc2c(nc1SCC(=O)N1CCCCC1)CCCC2` gave MenB inh inactive, AID504770 inactive, MbtI inh inactive and Polio RdRp inh inactive.
Screening O=C(NC1CCCc2ccccc21)C1c2ccccc2Oc2ccccc21 (centres undefined) returned MenB inh inactive, AID504770 inactive, MbtI inh inactive and Polio RdRp inh inactive.
`COc1ccc(C2C(=O)c3ccccc3C2=O)cc1` gave MenB inh inactive, AID504770 inactive, MbtI inh inactive and Polio RdRp inh inactive.
For CN(C)c1nc(N)c(C#N)c(CC#N)c1C#N the results were MenB inh inactive, AID504770 inactive, MbtI inh inactive and Polio RdRp inh 80.
COc1cccc(OC(=O)CSc2nnc(-c3ccc4c(c3)OCO4)o2)c1 was read as Polio RdRp inh 87.0.
`Cc1cc(C(F)(F)F)n2nc(C(N)=O)cc2n1` gave MenB inh inactive, AID504770 inactive, MbtI inh inactive and Polio RdRp inh inactive.
Screening CCN(CC)C(=S)Nc1ccc2oc(N(C)C)nc2c1 returned MenB inh inactive, AID504770 inactive and Polio RdRp inh 90.0.
For COc1ccc(NC(=O)COc2nc(N(C)C)nc(N(C)C)n2)cc1 the results were MenB inh inactive, AID504770 inactive, MbtI inh inactive and Polio RdRp inh inactive.
For CO[C@@]12[C@@H]3NC3CN1C1=C(C(=O)C(N)=C(C)C1=O)[C@@H]2COC(N)=O (some centres undefined) the results were MenB inh inactive, AID504770 -5.2, MbtI inh inactive and Polio RdRp inh inactive.
Screening CC(C)P(=O)(c1cccc(C(=O)O)c1)C(C)C returned MenB inh 23.4, AID504770 inactive and Polio RdRp inh inactive.
For NS(=O)(=O)c1ccc(-n2cccc2C=C2C(=O)NC(=S)NC2=O)cc1 the results were MenB inh inactive, AID504770 inactive, MbtI inh 97.0 and Polio RdRp inh inactive.
Cc1c(C)c2c(=O)n(-c3ccccc3)[nH]c2[nH]c1=O was read as AID504770 inactive and MbtI inh 66.
For CC1CCN(C(=O)CN(CCc2ccccc2)S(C)(=O)=O)CC1 the results were MenB inh inactive, AID504770 inactive, MbtI inh inactive and Polio RdRp inh inactive.
`Nc1ncc(N=Nc2cc(C(=O)O)ccc2Cl)s1` gave MenB inh inactive, AID504770 inactive, MbtI inh inactive and Polio RdRp inh inactive.
For Cc1ccc(C(=O)CC(NCCc2c[nH]c3ccccc23)C(=O)O)cc1 (centres undefined) the results were MenB inh 47.5, AID504770 inactive and Polio RdRp inh inactive.
Screening N#C/C(=C(/O)C(F)(F)F)c1nc2ccccc2s1 returned AID504770 inactive.
`CNC(=O)Oc1c(Br)cc2sc(=O)oc2c1Br` gave MenB inh inactive, AID504770 inactive, MbtI inh 100 and Polio RdRp inh inactive.
`O=C(N[C@@H](CO)[C@H](O)c1ccc([N+](=O)[O-])cc1)C(Cl)Cl` gave MenB inh inactive, AID504770 -2.7, MbtI inh inactive and Polio RdRp inh inactive.
For CC(C)C(=O)NCCc1c[nH]c2ccccc12 the results were MenB inh inactive, AID504770 inactive, MbtI inh inactive and Polio RdRp inh inactive.
O=C(Sc1cccs1)C1COc2ccccc2O1 (centres undefined) was read as AID504770 -2.3.
Screening CSc1c(-c2ccccc2)nc2ccccc2c1C(=O)O returned AID504770 inactive.
Screening O=C(O)CCC(=O)OC[C@@H](NC(=O)C(Cl)Cl)[C@H](O)c1ccc([N+](=O)[O-])cc1 returned MenB inh inactive, AID504770 inactive, MbtI inh inactive and Polio RdRp inh inactive.
For Cc1ccc(Cl)cc1N1CCN(C(=O)c2cnn(-c3ccc(Cl)cc3)c2C2CCNCC2)CC1 the results were Polio RdRp inh inactive.
COc1ccccc1N1CCN(C(=O)c2ccccc2C(F)(F)F)CC1 was read as MenB inh inactive, AID504770 inactive, MbtI inh inactive and Polio RdRp inh inactive.
Screening CC(C)OC1(O)C(=O)c2ccccc2C(=O)C1(O)OC(C)C (centres undefined) returned MenB inh inactive, AID504770 inactive and Polio RdRp inh 9.0.
For FC(F)(F)c1cccc(CN2CCSCC2)c1 the results were MenB inh inactive, AID504770 inactive, MbtI inh inactive and Polio RdRp inh inactive.
CC1=NN(c2ccccc2)C(=O)C1C1C(=O)N(c2ccccc2)N=C1C (centres undefined) was read as MenB inh inactive, AID504770 inactive, MbtI inh inactive and Polio RdRp inh inactive.
For COc1ccc2[nH]cc(C(=O)CSc3nnc(-c4ccoc4)c(-c4ccoc4)n3)c2c1 the results were MenB inh inactive, AID504770 inactive, MbtI inh 75 and Polio RdRp inh inactive.
Screening O=C(Cn1c(=O)c(CNc2ccccc2)cc2cc3c(cc21)OCCO3)Nc1ccccc1Cl returned Polio RdRp inh 51.
